# Measurements: the supplement of paper PMC11417369
# ± gives the standard deviation of the averaged measurements. In all, about 25,000 sequences were measured (“ln(normalized median fluorescence intensity)”: median about 7.9, highest 2% from about 11 on). The entries come from a sample that favours the highest values as a whole.
# Tested on: PfAP2-I AP2 domain 3 (GST-tagged)
# Assay: gcPBM binding intensity (ln(normalized median fluorescence intensity)); higher = stronger DNA binding
# In short: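 Using an Agilent 4 × 180k array, primer-extended double-stranded 36-bp intergenic genomic probes and negative controls were exposed for 1 h to GST-fused P. falciparum DNA-binding domains expressed in E. coli. Binding was carried out in 1× PBS with 1% milk, 0.2 mg/ml BSA, 0.5% salmon testes DNA and 0.03% Triton X-100, and protein was detected with Alexa488 anti-GST antibody and a 488 nm scan. Binding intensity is the highest Masliner-normalised natural-log median intensity across replicate spots of either probe orientation.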
row,Sequence,gcPBM binding intensity (ln)
1,AAAACAAACAAAAAAAAAAAAAAAAATATCAATCTA [TGCATGCA_negctrl_site203],7.01 ± 0.52
2,CATTTTGTTTTAAAGTGTACATTATGTAATATAAAA [XGTACX_site647],7.84 ± 0.43
3,ATAAACATCTAGTGCTGTACACAATTTGATTTTTTT [XGTACX_site3110],8.9 ± 0.31
4,AAATAAGAAAAAGCGCGTACACATAACATTTTTATA [XGTACX_site8807],7.82 ± 0.54
5,AATTGTTCTATGATTTGTACACACTTTTTTTTAAAA [XGTACX_site5984],8.15 ± 0.52
6,ACATAATTATTATGCACACATATTTTTATGTATTTA [CACACA_site698],10.3 ± 0.48
7,ATTAAGACACATTGCACACGTGCACCCATAGAAAAA [CACACA_site408],11.02 ± 0.099
8,TGCATTATTTACAAGGTGCGTTACAAATGTGTAACA [GTGCAC_site9442],11.3 ± 0.88
9,GAAAATAAAATATTAGTGCATTATTTGATCAATAAT,11.3 ± 0.73
10,ATATATTTAAACTACACACGCATATCTTAGAAATAA [CACACA_site1272],7.77 ± 0.54
11,TTCCTGTTAATTACAACACACAATTCTTATTTTATG [CACACA_site6507],7.98 ± 0.52
12,ATTTTTTTCTTAGGAGTGCACTTATATTTATTTTAT,10.8 ± 0.49
13,TATTAATATATAGTAGTGCAATAAAGATATACTGAA,10.9 ± 0.58
14,AATATAATATAATGCACACATAAAAAAAAAATCAAA [CACACA_site122],11.2 ± 1
15,ATAAAATATCAATACCGTACACAAGCAGGTAAAATA [XGTACX_site3719],7.82 ± 0.8
16,TTGATATATAATAATACACACTTACATAATTAATTA [CACACA_site4320],7.88 ± 0.37
17,ATTTATTTATTGGCACGTACAAATTTGTGTTTTCCA [XGTACX_site6978],8.54 ± 0.53
18,ATATGCACTCATTGTGCACACGCATATTACGAAAAG [CACACA_site2637],11 ± 0.35
19,GTATTATATATATAGGTGCATATATATATATAAATA [GTGCAC_site9787],10.6 ± 0.33
20,TTTATTCAAGGAATAGTGCATAATAATAAGTATTAT,11.2 ± 0.62
21,TCTTTCTCTCTTCAAAGTACATATAATATATACTTC [XGTACX_site7982],7.88 ± 0.52
22,AATTTTTTATTCTTTGCATGTCATCATATATAATAT [TGCATGCA_site549],8.12 ± 0.69
23,TTGCCCCAGGAGTTCACACACATAATAGATTGTCAC [CACACA_site726],7.79 ± 0.61

row,Sequence,gcPBM binding intensity (ln)
1,TATATATGTTTATGTAGTACTATATATCCCTTTCTT [XGTACX_site7049],7.61 ± 0.53
2,AAAAAAAAAAAAAACATACACACATTGAACTTTTAT [CACACA_site3251],8.18 ± 0.54
3,ATTTATTAATCATATACACACATATATTTGTATTTA [CACACA_site1336],7.67 ± 0.49
4,AAAAATATAATATATGCACACATACATACATATATA [CACACA_site7915],9.06 ± 0.057
5,GTTGTGTAATTCGTAACACACATAAAATATATATAA [CACACA_site6059],7.76 ± 0.48
6,AACCAATTATATTTACGTACGTACGGTTTTTTATAT [XGTACX_site1291],7.94 ± 0.48
7,CCCGTAAATACAAAAAGTACAAAAGTTCATCTTATA [XGTACX_site1154],7.93 ± 0.99
8,AAGATAAAATTATGCACACATACGAATAATTTTAAA [CACACA_site1705],9.79 ± 0.39
9,AACAAAATAAAAAGTAATCTTATTTATTAAAATTTT [CACACA_negctrl_site419],7.25 ± 0.43
10,AAAATAATATAAATAATATAAGTGAGCATATATATA [TGCATGCA_negctrl_site527],7.92 ± 0.72
11,ACTCAAACCTTTAGAGTGCAAAAAAAAAAAAAAAAA [GTGCAC_site9952],10 ± 0.21
12,AAAAAAAAGTTGTAAGTGCATGTATATAATAATATT,8.42 ± 0.54
13,AAAAAAAATTATATTTGTACGCATTAAAAAATCTAA [XGTACX_site1616],7.64 ± 0.26
14,TTTTTTTTTTTTGTAGTGCAAATTAAAAATATATGT,10.6 ± 0.53
15,ATATATAACGTGCACACACACATTTACGTATGAATA [CACACA_site6948],10.975 ± 0.007
16,AAAAATAAATATATATGTACACATATGTATACAATA [XGTACX_site4692],7.65 ± 0.38
17,AGATATTATAATTAATGTACAAAAAGAAAAAATAGA [XGTACX_site8964],7.86 ± 0.64
18,AAGATATCTAAGGAAATTAAACTACCAAAATATATA [TGCATGCA_negctrl_site338],7.39 ± 0.59
19,TACACATAATATAATGCATGTGTGATGTATGTTTAA [TGCATGCA_site697],8.09 ± 0.66
20,TTAGTAAATACATTTGCACACATTATTTTTTAACAT [CACACA_site5448],9.36 ± 0.11
21,TTTGATAAATTATACACACACAATATATATAAAATA [CACACA_site2023],7.72 ± 0.51
22,AGAAGAAAAGAAATATGTACATAAACGTCTGAACTA [XGTACX_site1699],7.8 ± 0.71
23,GCACACATATAATAATGTACATATATATATTTAAAA [XGTACX_site4561],7.96 ± 0.44
